# Bioassay records (PubChem)
# IL-1B inflam inh = inflammasome signaling inhibition, IL-1 beta readout; activity change, % at 57.5 µM; AID 743279; 360,000 tested, 4.7% active; THP-1 LPS/ATP IL-1B secretion, AlphaLISA, 16 h; stronger effect = lower value; in the data active means activity change below about -50%; inconclusive means mostly about -30% to -49%
#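 Secreted IL-1B measured by AlphaLISA bead assay after 16 h compound exposure of THP-1 cells; compounds (final up to 57.5 uM) added 1 h before LPS (250 ng/mL) and ATP (1.25 mM) stimulation; lower signal means less secretion.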
# TDP1 cell CPT = growth inhibition of DT40 Tdp1-/-;hTDP1 cells with camptothecin (screen for TDP1 inhibitors). chicken DT40 Tdp1-/-;hTDP1 cells + 20 nM CPT, ATP luminescence, 48 h. Potency, µM (highest dose often 46.2 µM), without a hit: at the top dose activity change, negative = growth inhibition, hits mostly inhibitors. 420,000 tested, 12% active. AID 686979; further: potency means the concentration at half of the fitted maximal effect; nearly all actives have a fitted effect of over 55% in size
#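 Cell growth measured by CellTiter-Glo luminescence after a minimum 48 h, 37 C compound exposure with 20 nM CPT in Tdp1-knockout DT40 cells stably expressing hTDP1, seeded 400/well; qHTS titration format.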
# TDP1 cell noCPT = qHTS for Inhibitors of human tyrosyl-DNA phosphodiesterase 1 (TDP1): qHTS in cells in absence of CPT; Potency, µM (doses to about 46.2 µM), for inactives: top-dose activity change, negative = growth inhibition, usual class: inhibitors; DT40 Tdp1-/- hTDP1 cells, no CPT, ATP luminescence, 48 h; 420,000 tested, 15% active; AID 686978, 2013; further: potency means the concentration at half of the fitted maximal effect; nearly all actives have a fitted effect of over 55% in size
#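 Chicken DT40 Tdp1-/- cells stably complemented with human TDP1 were seeded at 400 cells/well with DMSO in place of 20 nM camptothecin. After compound pinning, cells grew at least 48 hr at 37 °C; viability read by CellTiter-Glo luminescence.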
# HT1080 IDH1KD tx = kills HT-1080 cells with IDH1 knockdown; HT-1080 IDH1 knockdown viability, ATP luminescence, 48 h; Potency, µM (top dose mostly 46.1 µM), for the others: at the highest dose activity, negative = toxicity, hits mostly cytotoxic; 360,000 tested, 2% active; AID 686971;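 further: potency means the concentration at half of the fitted maximal effect; 0% = DMSO wells and -100% = cell-free medium wells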
#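 CellTiter-Glo luminescence after 48 h compound exposure at 37 degrees C of IDH1-knockdown HT-1080 cells in 5% FBS RPMI. %Activity scaled between DMSO wells and cell-free media wells, with curves fitted and assigned curve classes.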
# HT1080NT lethal = kills 2HG-producing HT-1080-NT fibrosarcoma cells; HT-1080-NT fibrosarcoma viability, CellTiter-Glo ATP luminescence, 48 h; Potency, µM (titrated, usually from 46.1 µM), for inactives: top-dose activity, negative = less viability, hits mostly cytotoxic; 360,000 tested, 1.6% active; AID 686970;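 further: NT is the 2HG producing partner of a matched IDH1 knockdown line; potency means the concentration at half of the fitted maximal effect; 0% = DMSO-treated cells and -100% = media-only wells without cells; nearly all actives have a fitted effect of over 55% in size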
#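 Fibrosarcoma NT cells, 750 per well in 5% FBS RPMI, were exposed to compound for 48 hours. Viability: CellTiter-Glo luminescence.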
# * marks the source's active call; other numbers are inactive results; ? = inconclusive; nt = no result shown. Shown are actives, neighbours in structure and some others; about 19% of the full set was active somewhere. Unless noted, the call rests on the fitted dose curve; in most records, active means well fitted curve in the direction sought with a large enough effect; inconclusive means small, poorly fitted or top-dose-only effect, or another doubt; inactive means no such curve, though single readings can be large; an effect the other way counts as inactive or inconclusive. Unless noted, on the % scale 0 is the no-effect control and ±100 the full control effect.
SMILES,IL-1B inflam inh,TDP1 cell CPT,TDP1 cell noCPT,HT1080 IDH1KD tx,HT1080NT lethal
CCOc1ccc(CNC(=O)c2ccc3nc(C(C)C)oc3c2)cc1,nt,-3.7%,-14.9%,nt,nt
CCCCCC(=O)N1CC2(CC)CN(C(=O)CCCCC)CC(CC)(C1)C2=O,3.3,16.4µM*,?,-7.8%,-5.3%
O=C(Cn1c(=O)oc2ccccc21)N(Cc1ccccc1)C1CCS(=O)(=O)C1 (centres undefined),-4.6,23.1µM*,?,10.6%,4.7%
Cc1nc(N2CCN(S(=O)(=O)c3ccccc3C#N)CC2)c2c(-c3cccs3)csc2n1,-2.7,?,20.6µM*,-13.0%,-1.7%
COc1ccccc1-c1cc(NC=O)c2ncc(-c3cccc(C(=O)N(C)C)c3)n2c1,19.3,?,?,?,?
Cc1onc(-c2ccccc2)c1-c1nnc(CN2CCN(S(=O)(=O)c3ccccc3)CC2)o1,13.8,14.6µM*,16.4µM*,0.6%,-6.2%
CNCc1cc(Br)c(OCC(=O)Nc2ccccc2OC)c(OC)c1,-61.8*,-3.0%,?,?,?
Cc1ccc(/C=C/C(=O)c2nc3ccccc3[nH]2)cc1,?,20.6µM*,16.4µM*,1.4%,-9.3%
O=P(c1ccccc1)(c1ccccc1)c1nc(-c2ccc(Cl)cc2)oc1N1CCOCC1,-65.1*,?,-21.1%,-24.0%,-24.6%
CCN1CCN(c2ccc(S(=O)(=O)N3CCOCC3)cc2NC(=O)C(C)Oc2ccc(Cl)cc2)CC1 (centres undefined),-8.1,?,18.4µM*,-1.6%,-19.2%
O=C(Nc1ccc(F)c(Cl)c1)N1CCC(CN2CCOCC2)CC1,nt,-12.6%,-26.4%,nt,nt
COc1cccc(-c2ncc3ccccc3c2COC(=O)c2ccc(F)cc2)c1,-9.9,?,20.6µM*,-16.6%,-1.9%
O=C(C1CCN(S(=O)(=O)c2cccc3nonc23)CC1)N1CCN(c2cccc(Cl)c2)CC1,nt,25.9µM*,14.6µM*,nt,nt
O=C(CSc1nc2ccccc2s1)NNC(=O)Nc1ccc(Cl)c(Cl)c1,11.3,-12.3%,-1.6%,-6.7%,-2.1%
COc1ccc(Nc2ccc(OC)cc2)cc1,-52.1*,-14.6%,-4.1%,11.7%,9.7%
CCOC(=O)c1ccc(N2C(=O)c3n[nH]c(-c4ccco4)c3C2c2ccc(O)c(OCC)c2)cc1 (centres undefined),nt,16.4µM*,14.6µM*,nt,nt
CC(C)(C)NC(=S)NC1CC1,11.2,5.6%,-13.1%,8.0%,7.2%
CC(C)Oc1ccc(CNC(=O)C2COc3ccccc3C2)cc1 (centres undefined),nt,-27.7%,?,nt,nt
COc1cccc(-c2nc(NC3CCNCC3)c3ccccc3n2)c1,nt,?,20.6µM*,nt,nt
Cc1oc2cc3oc(=O)c(CCC(=O)NCCCN4CCCC4=O)c(C)c3cc2c1C,-25.2,14.6µM*,?,0.2%,1.3%
CN(Cc1cn(Cc2ccc(F)cc2)nn1)C1CN(Cc2cn(Cc3ccc(F)cc3)nn2)S(=O)(=O)C1 (centres undefined),2.8,-26.3%,-22.4%,-3.5%,6.5%
CCCNC(=O)[C@@H]1CCCN1C(=O)[C@@H]1Cc2ccccc2CN1,20.8,10.3%,?,4.2%,1.4%
COc1cc2ccccc2cc1C(=O)N1CCN(C(C)=O)CC1,22.7,15.9%,-0.2%,4.3%,0.0%
COc1cc(C2C=C(c3cccs3)Nc3ncnn32)cc(OC)c1OC (centres undefined),-4.2,0.82µM*,0.651µM*,?,?
Cc1oc2ccc(O)c(CN(C)C)c2c1C(=O)c1ccccc1,-19.3,?,?,-1.7%,-3.3%
CCOc1ccc(NC(=O)C2CCN(c3nnc(C)c4c(C)n(-c5ccccc5)nc34)CC2)cc1,nt,-14.3%,-26.3%,nt,nt
CCOC(=O)N1CCN(C(=O)c2cc(COc3cccc(C(C)=O)c3)on2)CC1,0.1,?,?,2.3%,3.9%
O=C(NCc1ccccn1)c1cccc(NS(=O)(=O)c2cccc(F)c2)c1,33.0,1.64µM*,1.46µM*,1.8%,1.6%
